± gives the standard deviation of the averaged measurements. In all, about 25,000 sequences were measured (“ln(normalized median fluorescence intensity)”: median about 7.9, highest 2% from about 11 on). This is one part of a sample in which the highest values are shown more often than they occur.
Test system: PfAP2-I AP2 domain 3 (GST-tagged)
Assay: gcPBM binding intensity (ln(normalized median fluorescence intensity)); higher = stronger DNA binding
Summary of the method: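 GST-tagged P. falciparum DNA-binding domains, expressed in E. coli (about 25 μg on average), were applied for 1 h to an Agilent 4 × 180k array of primer-extended double-stranded 36-bp intergenic genomic probes plus negative controls. The binding buffer was 1× PBS with 1% milk, 0.2 mg/ml BSA, 0.5% salmon testes DNA and 0.03% Triton X-100. Bound protein was detected with Alexa488 anti-GST antibody and scanned at 488 nm. Binding intensity is the highest Masliner-normalised natural-log median intensity across replicate spots of either probe orientation.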

Sequence | gcPBM binding intensity (ln)
CATTTTATAAAAAGCACACATATAGTTATATGCACA [CACACA_site3691] | 10.7 ± 0.91
CTGAAATTAACAAAAGTGCATAAAAATAAAAAATAT [GTGCAC_site9652] | 10.8 ± 0.38
TAAAAGAAATAAGGTGCACACATATACATATATATA [CACACA_site8037] | 10.19 ± 0.071
TATATATATATGTGCACACATAAAGATATTATTTTT [CACACA_site3733] | 10.2 ± 0.042
ATATATATATCAACAACACACGATTAACTAAAAAAA [CACACA_site302] | 8.8 ± 0.19
TTTTTTTTCTTTTTTTGTACATAATAATATATAAAT [XGTACX_site6778] | 7.68 ± 0.35
CTACCTTTAATATATACACACACATAAAAAAAATAT [CACACA_site8548] | 8.05 ± 0.28
CCGTACAATTTTGTCACACATAAAATACTTATGTAT [CACACA_site4871] | 7.66 ± 0.51
TATTAATATATAGTAGTGCAATAAAGATATACTGAA | 10.9 ± 0.58
CCCTTTTATTAAAATTCACACACATAAATTTTTATA [CACACA_site8611] | 8.06 ± 0.41
TATGGTTTTAAAAAATGTACGCAAGTGCGTTAATTT [XGTACX_site3945] | 11.2 ± 0.93
CATATGATATGTTATACACACACGTATATATGAATT [CACACA_site3446] | 8.03 ± 0.21
GTAATATCAATATAAAGTACACACTATAGTATGTAT [XGTACX_site4714] | 7.66 ± 0.49
ATATATATAATATGATGTACTATTTTGATAAAAAAT [XGTACX_site3975] | 8.23 ± 0.54
ATATATTATGGGTGTGCACACAATATTTATATGTTC [CACACA_site2270] | 9.59 ± 0.23
TATATTTATTATAACACACACATATAAATATTATAG [CACACA_site6726] | 7.95 ± 0.48
AAAAAAAAAAAAAAAAGTACATGAAAAAAAGAAGAA [XGTACX_site8384] | 8.7 ± 0.27
AATTTTCATTTTAGAAGTACACACAAAAAATAAAAT [XGTACX_site4426] | 8.13 ± 0.22
TTTTTGTGCATTGATTGTACTTTCTAGGATTATTAA [XGTACX_site7070] | 10.16 ± 0.049
AATATTTTATATGTAGTGCATTACTATAGGATTTAT [GTGCAC_site9424] | 11.4 ± 0.74
AAATATAATATATGCACACATACATACATATATATA [CACACA_site104] | 9.41 ± 0.3
ATAAAGAATATAAATACACACTTAAATATATATTAT [CACACA_site6071] | 7.64 ± 0.44
TGAATCAATTGTTGCTGTACATAAGGTATACAATAA [XGTACX_site5127] | 7.97 ± 0.52
TTTCATAACAAAAAAGTGCAAAATAGCACGAACATT [GTGCAC_site9703] | 10.66 ± 0.049
TAAGTAATAGTTTGTGCACACTCAAGTATATCATAT [CACACA_site4035] | 10.8 ± 0.28

— the supplement of paper PMC11417369
